Rows were chosen to be rich in hits. Some 8.8% of all compounds tested hit in one or more screens of this group.
HT1080NT lethal – kills 2HG-producing HT-1080-NT fibrosarcoma cells; 360,000 compounds, 1.6% hits; Potency, µM (titrated, usually from 46.1 µM), actives largely listed as cytotoxic; HT-1080-NT fibrosarcoma viability, CellTiter-Glo ATP luminescence, 48 h;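 also: NT is the 2HG producing partner of a matched IDH1 knockdown line; nearly all actives have a fitted effect of over 55% in size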
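HT-1080-NT fibrosarcoma cells (2HG-overproducing), 750 cells/well in RPMI with 5% FBS, dosed after 2 h and incubated 48 h at 37C. CellTiter-Glo luminescence normalized to DMSO and no-cell wells; concentration-response curves fitted and classed.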
KB-V1 MDR tox – kills drug-selected multidrug resistant KB-V1 cells | Potency, µM (series often up to 46.1 µM), hits mostly cytotoxic | KB-V1 MDR cells viability, CellTiter-Glo, 72 h | 400,000 compounds, 3.4% hits; also: nearly all actives have a fitted effect of over 60% in size
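Compound-treated KB-V1 multidrug-resistant cells, 72 h, 37 degrees C; viability by CellTiter-Glo. Fitted qHTS curves give the values.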
KB-3-1 cytotox – kills parental KB-3-1 adenocarcinoma cells; KB-3-1 viability, CellTiter-Glo ATP luminescence, 72 h; Potency, µM (series often up to 46.1 µM), usual class: cytotoxic; 400,000 compounds, 1.4% hits; also: nearly all actives have a fitted effect of over 60% in size
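KB-3-1 cells, DMEM (no phenol red) + 10% FBS; compound by pin transfer, 72 h, 37 °C. Readout: CellTiter-Glo luminescence after 10 min. Data normalized, curve-fitted.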
IL-1B inflam inh – blocks inflammasome-driven IL-1 beta release. AID 743279. activity change, % at 57.5 µM. THP-1 LPS/ATP IL-1B secretion, AlphaLISA, 16 h; hits give low values. 360,000 compounds, 4.7% hits; in the data active = activity change below about -50%; inconclusive = mostly about -30% to -49%
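THP-1 cells pretreated 1 hr with compounds (up to 57.5 uM final), then stimulated with LPS (250 ng/mL final) plus ATP (1.25 mM final); secreted IL-1B measured by AlphaLISA after 16 hr, decreased signal indicating inhibition.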
HT1080 IDH1KD tx – kills HT-1080 cells with IDH1 knockdown | AID 686971 | Potency, µM (highest dose often 46.1 µM), usual class: cytotoxic | 360,000 compounds, 2% hits | HT-1080 IDH1 knockdown viability, ATP luminescence, 48 h
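Viability of IDH1-knockdown HT-1080 fibrosarcoma cells was assessed by CellTiter-Glo after 48 h at 37 °C with titrated compound; concentration-effect curves were classified by fit quality and response size.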
A number is an active result; - = inactive; ? = inconclusive; . = not tested or not shown; [ ] = remark or other dose. Unless noted, calls follow the shape of the dose curve; as a rule, active = well fitted curve in the direction sought with a large enough effect; inconclusive = small, poorly fitted or top-dose-only effect, or another doubt; inactive = no such curve, though single readings can be large; an effect the other way counts as inactive or inconclusive.

SMILES	HT1080NT lethal	KB-V1 MDR tox	KB-3-1 cytotox	IL-1B inflam inh	HT1080 IDH1KD tx
COc1ccc(Cc2nnc3n2N=C(c2cc4ccccc4o2)CS3)cc1OC	-	?	?	-	-
COc1ccc(-c2nc(N)ncc2-c2ccccc2)c(O)c1	-	?	-	-	-
O=S(=O)(N/N=C1/CC(c2ccccc2)Oc2ccccc21)c1ccc(Br)cc1 (stereo not given)	-	23.1µM	18.4µM	-	-
CCCc1ccc(C2=Nn3c(nnc3C(C)C)SC2)cc1	?	-	-	-91	?
CN(CC(=O)Nc1ccc(N2CCOCC2)cc1)CC(=O)Nc1ccc(C(F)(F)F)cc1	-	?	-	-	-
O=C(C1=NOC(CNc2ncc(C(F)(F)F)cc2Cl)C1)N1CCOCC1 (stereo not given)	-	-	-	-	-
O=C(NCc1ccc(F)cc1)C1CCCN(S(=O)(=O)c2ccc(Br)s2)C1 (stereo not given)	-	?	-	-53	-
COc1cccc(C(=O)Nc2ccc(Cl)c(C(F)(F)F)c2)c1	-	-	-	?	-
F[B-](F)(F)c1cc2cc(Br)ccc2s1	-	-	-	-62.1	-
CC1=C(C(=O)N(C)C)CC(CC(=O)NCc2ccco2)C(=O)N1Cc1ccccc1 (stereo not given)	-	-	-	-	-
CCCSc1nc2c([nH]1)c(=O)n(C)c(=S)n2C	-	-	-	-	-
CCOc1ccccc1CNc1ncnc2onc(-c3ccc(F)cc3)c12	.	-	-	.	.
O=C(OCC(=O)N1CCc2ccccc21)[C@@H]1CC(O)CN1S(=O)(=O)c1ccccc1[N+](=O)[O-] (stereo not given in full)	-	-	-	-	-
Oc1ccc(CN2CCN(c3ccccc3)CC2)c2cccnc12	1.1µM	-	?	-	0.71µM
O=C(NCCN1CCOCC1)C1CCN(c2ncnc3c2sc2cccc(F)c23)CC1	-	-	-	-	-
CN(CC(=O)Nc1ccc(Cl)c(Cl)c1)C(=O)C12CC3CC(CC(C3)C1)C2	-	?	-	-54	-
CCOc1ccc(S(=O)(=O)N2CCOCC2)cc1NC(=O)CN1C(=O)NC(CC)(c2ccccc2)C1=O (stereo not given)	-	-	-	-	-
COc1ccc(N(C)S(=O)(=O)c2cccc(C(=O)N3CCN(Cc4ccc5c(c4)OCO5)CC3)c2)cc1	-	?	-	-68	-
CCCC(=O)NC(c1ccc(C)cc1)c1ccc2cccnc2c1O (stereo not given)	?	3.7µM	?	-	?
Cc1cccc(C)c1NC(=O)C(Cl)=C(Cl)Cl	?	?	18µM	-59	?
Cc1cc(C(=O)N/N=C/c2ccc(N(C)C)cc2)c2ccccc2n1	3.7µM	?	9.2µM	-	3.3µM
Cc1ccc(S(=O)(=O)N2CCN(S(=O)(=O)N3CCC(C)CC3)CC2)c(C)c1	-	?	-	-	-
COc1ccc(C(=O)C[C@@H]2OC[C@H](C(C)C)N2S(=O)(=O)c2ccc(C)cc2)cc1OC	-	21µM	-	-	-
COc1ccc(CNCc2ccc3ccccc3c2)c(OC)c1	-	-	-	-68	-
COCCCNC(=O)c1sc2ncnc(N3CCc4ccccc4C3)c2c1C	-[9.24 µM]	-	?	-	?
SMILES	HT1080NT lethal	KB-V1 MDR tox	KB-3-1 cytotox	IL-1B inflam inh	HT1080 IDH1KD tx
Cc1cc(=O)n2nc(N3CCCC(C(=O)NCCCN4C(C)CCCC4C)C3)sc2n1 (stereo not given)	-	-	-	-	-
Cc1ccc(S(=O)(=O)c2cc3cc(Br)ccc3oc2=O)cc1	-	18µM	21µM	-	-
C=CCNc1nc(C(=O)OCC(=O)N(Cc2ccccc2)C(C)C)cs1	-	-	-	-	-
Cc1ccc(NC(=O)C2CCCN(C(=O)Nc3ccc(F)cc3)C2)cc1 (stereo not given)	-	-	-	-	-
O=C(Nc1ccccc1)C(=O)Nc1ccc2c(c1)N(C(=O)C1CC1)CCC2	?	?	23µM	-	?
CCC(C(=O)NC1CCCC1)N(C(=O)Cn1nnc(-c2ccc(C)cc2)n1)C1CCCC1 (stereo not given)	-	-	-	-54	-
CCOc1ccc2nc(NC(=O)Nc3ccccc3)sc2c1	-	-	-	-	-
C[C@H](c1ccccc1)N1C[C@H](COCc2ccccc2)Oc2cc(N3CCC[C@H]3C(N)=O)ccc2S1(=O)=O	-	?	?	-	?
CC1(C)CC(N2CCN(Cc3ccccc3)CC2)=CC(=[N+]2CCCCC2)C1	-	-	1.5µM	-51	?
COc1ccc(NC(=O)c2cc(-c3ccccc3)nc3c2cnn3C(C)C)cc1	-	-	?	-70.0	-
CSC(=CC(=O)c1ccccc1)SC	-	?	-	-	-
CCN(CC)C(=O)CSc1ncnc2c(-c3cccs3)nsc12	-	-	-	-60	-
COc1cccc2c1C(=O)c1c(O)c3c(c(O)c1C2=O)C[C@@](O)(C(=O)CO)C[C@@H]3O[C@H]1C[C@H](N)[C@@H](O)[C@H](C)O1	0.26µM	.	?	-	0.52µM
O=C(Cc1cccc2ccccc12)Nc1ccc(OC(F)F)c(Cl)c1	-	20.6µM	?	-	-
COC(=O)[C@@H](Cc1c[nH]c2ccccc12)NC(=O)CCC(=O)c1ccc(F)cc1	-	-	-	-	-
COc1ccc(S(=O)(=O)N2N=C(C)Oc3ccccc3C2=O)cc1	2.91µM	3.66µM	4.61µM	-	3.26µM
Cc1cc(C=CC#N)cc(C)c1Nc1nc(Nc2ccc3c(c2)OCO3)c2[nH]cnc2n1	.	?	18µM	.	.
Cc1ccc2nc(-c3cccc(SC4CCCCC4)c3)c(NCc3ccccc3)n2c1	?	?	?	-	-
Cc1cc(S(=O)(=O)N2CCN(CC(=O)N(C)Cc3ccccc3)CC2)ccc1Br	-	?	-	?	-
CCc1n[nH]c(=S)n1/N=C/c1c(C)nn(-c2ccccc2)c1Cl	-	1.3µM	?	-	-
CCN(CC)S(=O)(=O)c1cccc(C(=O)NCC2CCCCC2)c1	-	11.6µM	?	-	-
O=C(C1=C[C@H](c2ccccc2)C[C@H](OCc2ccc(CO)cc2)O1)N1CCN(Cc2ccc3c(c2)OCO3)CC1	-	?	?	-53	-
O=C(Nc1ccccc1)c1cc([N+](=O)[O-])ccc1Cl	-	-	-	-	-
O=C(Nc1ccc(-c2nc3ccccc3o2)cc1)C1CCCO1 (stereo not given)	-	10.3µM	?	-	?
O=C(C[n+]1cccc2cc(Cl)ccc21)c1ccc(Br)cc1	.	-	?	.	.
CCC1(c2ccc(F)cc2)NC(=O)N(CC(=O)NC2CCCC(C)C2C)C1=O (stereo not given)	-	16µM	-	-	-
Cc1ccccc1CN(c1ccc(C(=O)N2CCc3ccccc3C2)cc1)S(C)(=O)=O	-	10µM	10µM	-	-
CC(=O)c1cccc(-c2ccnc3c2CC(C(=O)Nc2cccc(C(F)(F)F)c2)O3)c1 (stereo not given)	-	-	-	-	-
CCN(CC(=O)Nc1c(F)cccc1F)C(=O)C1CCN(c2ncnc3sc(C)c(C)c23)CC1	-	13µM	-	-	-

Bioassay records as filed in PubChem.
